Each structure is given as a SMILES string. The whole screen tested about 410,000 compounds, of which about 2,000 (0.49%) were called active. Another 8% or so got no clear call; they are omitted. The sample holds actives, similar compounds and a random draw of the others, so the mix is not that of the screen. Unmarked numbers belong to inactive results. Calls come from the whole dose curve; tested in HEK293 reporter line.
Potency is the fitted concentration of half-maximal effect.

The assay in a line: qHTS Assay for Foot and Mouth Disease Virus Antivirals: Primary Screen against the MLPCN compound library. Note: nearly all actives have a fitted effect of over 55% in size. The following applies: FMDV antiviral cell-based qHTS; series mostly up to 57.9 µM; activity, negative = inhibition: at the top concentration. (qHTS replaces the single test concentration by a dilution series.)
Turning to `Cc1ccc(CS(=O)(=O)c2ncc(Cl)c(C(=O)Nc3nc4ccc(F)cc4s3)n2)cc1`, the “activity, negative = inhibition” value is -48.8%.

Turning to `Cc1nn2cc(-c3ccc(OC(C)C)cc3)nc2s1`, the Potency is 14.1 µM (active).

Regarding `CCc1nnc(NC(=O)c2cccc(C(=O)Nc3nnc(CC)s3)n2)s1`, the “activity, negative = inhibition” value was -20%.

Consider `CC(C)Oc1ccc(C(=O)Nc2ccc3oc(-c4ccncc4)nc3c2)cc1`, for which the “activity, negative = inhibition” value is -28.6%.

As to `COc1ccc(-c2cc(C(F)(F)F)nc(N3CCN(C)CC3)n2)cc1OC`, the “activity, negative = inhibition” value is -35.9%.

On to `Cc1ccc2[nH]c(C(=O)N3CCCCC3)cc2c1`, for which the “activity, negative = inhibition” value is 100%.

Consider `CS(=O)(=O)c1ccc(C(=O)Nc2ccc(-c3nc4ccccc4[nH]3)cc2)cc1`, for which the “activity, negative = inhibition” value is -32.1%.

With `COc1ccc(C(=O)NNC(=O)c2ccccn2)cc1`, the “activity, negative = inhibition” value was -98.5%.

Take `CCC1CCCCN1CCCCOc1cccc(Cl)c1` (stereo not given): the “activity, negative = inhibition” value is -32.7%.

As for `Cc1ccc(Cl)c(OCCN2CCc3ccccc3C2)c1`, the “activity, negative = inhibition” value is -34.8%.

As for `O=C(Nc1nc2ccccc2[nH]1)c1ccc(Cl)cc1`, the Potency was 12.6 µM (active).

Turning to `Fc1ccccc1-c1csc(=Nc2cccnc2)n1CCCn1ccnc1`, the “activity, negative = inhibition” value was -40%.

For the compound `Cc1ccc(-c2nc(CCNC(=O)c3ccco3)cs2)cc1`, the “activity, negative = inhibition” value was -36.4%.

Turning to `Cc1ccc(C(=O)Cn2c(=N)n(N)c3ccccc32)cc1`, the “activity, negative = inhibition” value was -55.9%.

As to `N#CC1=C(N)C(C#N)(C#N)[C@H](c2ccoc2)[C@H]2CN(Cc3ccccc3)CC=C12`, the “activity, negative = inhibition” value is -32.2%.

Consider `COc1cccc(-c2sc3ccc(OC)cc3c2-c2ccc(OCCN3CCCC3)cc2)c1`, for which the “activity, negative = inhibition” value was -31.7%.

As to `COc1ccc(NC(=O)NC23CC4(C)CC(C)(CC(C)(C4)C2)C3)cc1OC`, the “activity, negative = inhibition” value was -34.1%.

`O=C(CCCCCn1c(=O)[nH]c2ccccc2c1=O)N1CCN(Cc2ccc3c(c2)OCO3)CC1`: the Potency is 20 µM (active).

Take `CCOc1ccc(CN2CCNC(=O)C2CC(=O)NCCc2nc(C)c3c(n2)CCC3)cc1` (stereo not given): the “activity, negative = inhibition” value is -54%.

As for `COc1cc(/C=C2/C(=O)ON=C2c2ccccc2)ccc1O`, the “activity, negative = inhibition” value was -45.4%.

Turning to `O=C(Nc1ccc(N2CCOCC2)cc1)c1cnccn1`, the Potency was 12.6 µM (active).

With `CCOc1ccc(CCNC(=O)c2ccc3c(c2)sc2nc(-c4ccc(F)cc4)cn23)cc1OCC`, the “activity, negative = inhibition” value was -32.6%.

Regarding `O=C(c1cc2ccc3cccnc3c2[nH]1)N1CCN(c2cccc(Cl)c2)CC1`, the “activity, negative = inhibition” value was -32.5%.

Consider `Cc1noc(C)c1COc1ccc(C(=O)N2CCN(c3ccccn3)CC2)cc1`, for which the “activity, negative = inhibition” value is -31.9%.

Take `CCOC(=O)C1CCCN(S(=O)(=O)c2cc3c(cc2Cl)NC(=O)CO3)C1` (stereo not given): the “activity, negative = inhibition” value was -31%.

As for `Cc1ccc(C(=O)Nc2cc(-c3nc4cc(Cl)ccc4o3)ccc2C)c(C)c1`, the “activity, negative = inhibition” value is -31.2%.

On to `CCc1nnc(NC(=O)CSc2nc(-c3ccccc3)cc(-c3ccc(F)cc3)c2C#N)s1`, for which the “activity, negative = inhibition” value was 135%.

For the compound `COc1cc(/C=C2/CCc3ccccc3C2=O)cc(OC)c1OC`, the “activity, negative = inhibition” value is -30.1%.

Take `COc1ccc(-c2nsc3c(N4CCCCC4)ncnc23)cc1`: the “activity, negative = inhibition” value is -36.3%.

For `N#Cc1ccccc1Sc1ccccc1C(=O)OCC(=O)NC12CC3CC(CC(C3)C1)C2`, the “activity, negative = inhibition” value was -33.5%.

On to `O=C(c1ccco1)N1CCN(c2ncnc3c2[nH]c2ccc(Br)cc23)CC1`, for which the Potency was 31.6 µM (active).

As to `Cc1ccc(S(=O)(=O)N2CCN(C(=O)/C=C/c3ccccc3)CC2)cc1C`, the “activity, negative = inhibition” value is -31.7%.

As to `CC(=O)c1ccc(NC(=O)c2cc(S(=O)(=O)N3CCOCC3)ccc2C)cc1`, the “activity, negative = inhibition” value was -36.2%.

On to `COc1ccc(OC)c(S(=O)(=O)Nc2ccc(F)cc2)c1`, for which the “activity, negative = inhibition” value is 125%.

Turning to `N/C(=N\N=C\c1ccc2c(c1)OCO2)c1nonc1N`, the Potency is 17.8 µM (active).

Take `N#Cc1cc2c(nc1SCC(=O)Nc1ccc(OC(F)(F)F)cc1)C1CCN2CC1`: the Potency is 15.8 µM (active).

On to `Cc1nn(-c2cccc(Cl)c2)c2c1C(c1ccncc1)C(C#N)=C(N)O2` (stereo not given), for which the “activity, negative = inhibition” value was -32.2%.

Consider `Cc1ccc(C(=O)Cn2c3c(sc2=N)CCCC3)cc1`, for which the Potency is 7.94 µM (active).

Regarding `COc1ccc(CNC(=O)C[C@H]2C[C@H](C(=O)N(C(C)C)C(C)C)[C@@]3(C)c4[nH]c5ccc(Cl)cc5c4CCN3C2=O)cc1OC`, the “activity, negative = inhibition” value was -38.9%.

As for `O=C(NCCC1=CCCCC1)c1ccc(F)cc1`, the Potency was 14.1 µM (active).

Regarding `COc1ccc(Br)cc1CNC(=O)CCc1nc(-c2ccc(C)cc2)no1`, the “activity, negative = inhibition” value is -32.7%.

On to `CC1C/C(=N/Nc2ccc([N+](=O)[O-])cc2[N+](=O)[O-])CC(C)(C)C1` (stereo not given), for which the “activity, negative = inhibition” value is -33%.

For the compound `Cc1nc(SCC(=O)Nc2nc3ccccc3s2)c(C#N)c(C)c1C`, the “activity, negative = inhibition” value was -97.5%.

For the compound `Cc1ccc(-c2csc(Nc3ccc(S(N)(=O)=O)cc3)n2)o1`, the “activity, negative = inhibition” value was -30.9%.

On to `COc1cccc(NC(=S)NCc2cccs2)c1`, for which the “activity, negative = inhibition” value is 133%.

`CCCCn1c(=O)[nH]c(=O)c2c1nc(CN1C(=O)c3ccccc3S1(=O)=O)n2CCC`: the “activity, negative = inhibition” value is -41.4%.

For the compound `COc1ccc(-c2c3c(=O)n(C)c(=O)n(C)c3c3c(-c4ccccc4)nc4ccccc4n23)cc1`, the “activity, negative = inhibition” value was -18%.

Consider `COc1ccc(NC(=O)c2ccc(COc3ccccc3OC)o2)cc1OC`, for which the “activity, negative = inhibition” value is -31.3%.

On to `COc1cccc(/C=N/NC(=O)c2cc3c(OC)cccc3[nH]2)c1OC`, for which the “activity, negative = inhibition” value is -38.6%.

Take `CCOc1ccc(N(Cc2cc3cc(C)ccc3[nH]c2=O)C(=O)c2cccc(Cl)c2)cc1`: the “activity, negative = inhibition” value is -31.5%.

For the origin of these results see PubChem BioAssay AID1347131 (National Center for Advancing Translational Sciences (NCATS), 2019).
